# Source: the supplement of paper PMC6992640
# Structures can show the parent of a compound that is named as a salt.
# Assays:
# Assay in all cases: cell viability of combination (% of vehicle); higher = less cytotoxic
# Details in all cases: 1 µM; 72 h; partner dose: 10 nM
# [1] = tested on: HCI01 (cells of a triple-negative basal-like breast cancer xenograft)
# Method: (§1)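 PDX cells were treated for 72 h with each drug at 1 µM plus carfilzomib (10 nM; 100 nM for WHIM2). Luciferase viability is expressed as percent of vehicle.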
# [2] = tested on: UCD52 (cells of a triple-negative basal-like breast cancer xenograft)
# Method: as §1
# [3] = tested on: WHIM30 (cells of a triple-negative basal-like breast cancer xenograft)
# Method: as §1
# [4] = tested on: HCI01; remark: listed apart in the source
# Method: (§2)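 PDX cells were treated for 72 h with each drug at 1 µM plus afatinib (10 nM; 1 µM for WHIM30). Luciferase viability is expressed as percent of vehicle.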
# [5] = tested on: UCD52; remark: listed apart in the source
# Method: as §2
# [6] = tested on: WHIM2 (cells of a triple-negative basal-like breast cancer xenograft)
# Method: as §2
smiles,measurement,setting,value
CCCCc1oc2ccc(NS(C)(=O)=O)cc2c1C(=O)c1ccc(OCCCN(CCCC)CCCC)cc1 [Dronedarone] + CC(C)C[C@H](NC(=O)[C@H](CCc1ccccc1)NC(=O)CN1CCOCC1)C(=O)N[C@@H](Cc1ccccc1)C(=O)N[C@@H](CC(C)C)C(=O)[C@@]1(C)CO1 [Carfilzomib],cell viability of combination,[1],76.1
same,cell viability of combination,[2],59.3
same,cell viability of combination,[3],19
COc1cc(Nc2c(C#N)cnc3cc(OCCCN4CCN(C)CC4)c(OC)cc23)c(Cl)cc1Cl [Bosutinib (SKI-606)] + CC(C)C[C@H](NC(=O)[C@H](CCc1ccccc1)NC(=O)CN1CCOCC1)C(=O)N[C@@H](Cc1ccccc1)C(=O)N[C@@H](CC(C)C)C(=O)[C@@]1(C)CO1 [Carfilzomib],cell viability of combination,[1],70.1
same,cell viability of combination,[2],35.3
same,cell viability of combination,[3],20.9
CC(C)CC(NC(=O)C(NC(=O)c1cccc(-c2ccccc2)n1)C(C)O)B(O)O (stereo unspecified) + CC(C)C[C@H](NC(=O)[C@H](CCc1ccccc1)NC(=O)CN1CCOCC1)C(=O)N[C@@H](Cc1ccccc1)C(=O)N[C@@H](CC(C)C)C(=O)[C@@]1(C)CO1 [Carfilzomib],cell viability of combination,[1],42.4
same,cell viability of combination,[2],20.1
same,cell viability of combination,[3],8.71
Cc1c(Cl)cccc1Nc1ccccc1C(=O)O [Tolfenamic Acid] + CC(C)C[C@H](NC(=O)[C@H](CCc1ccccc1)NC(=O)CN1CCOCC1)C(=O)N[C@@H](Cc1ccccc1)C(=O)N[C@@H](CC(C)C)C(=O)[C@@]1(C)CO1 [Carfilzomib],cell viability of combination,[1],74.7
same,cell viability of combination,[2],69.7
same,cell viability of combination,[3],20.7
O=C(c1ccc(F)c(F)c1Nc1ccc(I)cc1F)N1CC(O)(C2CCCCN2)C1 (stereo unspecified) [Cobimetinib] + CC(C)C[C@H](NC(=O)[C@H](CCc1ccccc1)NC(=O)CN1CCOCC1)C(=O)N[C@@H](Cc1ccccc1)C(=O)N[C@@H](CC(C)C)C(=O)[C@@]1(C)CO1 [Carfilzomib],cell viability of combination,[1],65.6
same,cell viability of combination,[2],44.7
same,cell viability of combination,[3],24.7
C=C1C(=CC=C2CCCC3(C)C2CCC3C(C)CCCC(C)C)CC(O)CC1O (stereo unspecified) [Alfacalcidol] + CC(C)C[C@H](NC(=O)[C@H](CCc1ccccc1)NC(=O)CN1CCOCC1)C(=O)N[C@@H](Cc1ccccc1)C(=O)N[C@@H](CC(C)C)C(=O)[C@@]1(C)CO1 [Carfilzomib],cell viability of combination,[1],55.4
same,cell viability of combination,[2],41
CC(=O)c1cc2c(o1)C(=O)c1ccccc1C2=O [Napabucasin] + CC(C)C[C@H](NC(=O)[C@H](CCc1ccccc1)NC(=O)CN1CCOCC1)C(=O)N[C@@H](Cc1ccccc1)C(=O)N[C@@H](CC(C)C)C(=O)[C@@]1(C)CO1 [Carfilzomib],cell viability of combination,[1],22.6
same,cell viability of combination,[2],15.7
CCCSc1nc(NC2CC2c2ccc(F)c(F)c2)c2nnn(C3CC(OCCO)C(O)C3O)c2n1 (stereo unspecified) [Ticagrelor] + CC(C)C[C@H](NC(=O)[C@H](CCc1ccccc1)NC(=O)CN1CCOCC1)C(=O)N[C@@H](Cc1ccccc1)C(=O)N[C@@H](CC(C)C)C(=O)[C@@]1(C)CO1 [Carfilzomib],cell viability of combination,[1],95.1
same,cell viability of combination,[2],54.3
same,cell viability of combination,[3],14.4
CC(NCCCc1cccc(C(F)(F)F)c1)c1cccc2ccccc12 (stereo unspecified) [Cinacalcet] + CC(C)C[C@H](NC(=O)[C@H](CCc1ccccc1)NC(=O)CN1CCOCC1)C(=O)N[C@@H](Cc1ccccc1)C(=O)N[C@@H](CC(C)C)C(=O)[C@@]1(C)CO1 [Carfilzomib],cell viability of combination,[1],82.4
same,cell viability of combination,[2],56.1
Cl.Cl.Fc1ccc(C(c2ccc(F)cc2)N2CCN(CC=Cc3ccccc3)CC2)cc1 [Flunarizine 2HCl] + CC(C)C[C@H](NC(=O)[C@H](CCc1ccccc1)NC(=O)CN1CCOCC1)C(=O)N[C@@H](Cc1ccccc1)C(=O)N[C@@H](CC(C)C)C(=O)[C@@]1(C)CO1 [Carfilzomib],cell viability of combination,[1],103
same,cell viability of combination,[2],61.1
same,cell viability of combination,[3],15
COc1nc2ccc(Br)cc2cc1[C@@H](c1ccccc1)[C@@](O)(CCN(C)C)c1cccc2ccccc12 [Bedaquiline fumarate] + CC(C)C[C@H](NC(=O)[C@H](CCc1ccccc1)NC(=O)CN1CCOCC1)C(=O)N[C@@H](Cc1ccccc1)C(=O)N[C@@H](CC(C)C)C(=O)[C@@]1(C)CO1 [Carfilzomib],cell viability of combination,[1],77.1
same,cell viability of combination,[2],68.8
same,cell viability of combination,[3],22.5
CNC1CCC(c2ccc(Cl)c(Cl)c2)c2ccccc21.Cl (stereo unspecified) [Sertraline HCl] + CN(C)C/C=C/C(=O)Nc1cc2c(Nc3ccc(F)c(Cl)c3)ncnc2cc1O[C@H]1CCOC1 [Afatinib],cell viability of combination,[4],53.4
same,cell viability of combination,[5],56.4
same,cell viability of combination,[6],49.2
CCC(=C(c1ccccc1)c1ccc(OCCN(C)C)cc1)c1ccccc1.O=C(O)CC(O)(CC(=O)O)C(=O)O [Tamoxifen Citrate] + CC(C)C[C@H](NC(=O)[C@H](CCc1ccccc1)NC(=O)CN1CCOCC1)C(=O)N[C@@H](Cc1ccccc1)C(=O)N[C@@H](CC(C)C)C(=O)[C@@]1(C)CO1 [Carfilzomib],cell viability of combination,[1],90.4
same,cell viability of combination,[2],71.2
same,cell viability of combination,[3],23.8
CC(C)N=c1cc2n(-c3ccc(Cl)cc3)c3ccccc3nc-2cc1Nc1ccc(Cl)cc1 [Clofazimine] + CC(C)C[C@H](NC(=O)[C@H](CCc1ccccc1)NC(=O)CN1CCOCC1)C(=O)N[C@@H](Cc1ccccc1)C(=O)N[C@@H](CC(C)C)C(=O)[C@@]1(C)CO1 [Carfilzomib],cell viability of combination,[1],71.9
same,cell viability of combination,[2],62.7
same,cell viability of combination,[3],16.7
CC(C)CC(NC(=O)C(CCc1ccccc1)NC(=O)CN1CCOCC1)C(=O)NC(Cc1ccccc1)C(=O)NC(CC(C)C)C(=O)C1(C)CO1 (stereo unspecified) [Carfilzomib (PR-171)] + CC(C)C[C@H](NC(=O)[C@H](CCc1ccccc1)NC(=O)CN1CCOCC1)C(=O)N[C@@H](Cc1ccccc1)C(=O)N[C@@H](CC(C)C)C(=O)[C@@]1(C)CO1 [Carfilzomib],cell viability of combination,[1],31
same,cell viability of combination,[2],14.2
same,cell viability of combination,[3],9.47
CC1(COc2ccc3c(c2)ncn3-c2ccc3cccc(N4CCC(N)CC4)c3n2)COC1 + CN(C)C/C=C/C(=O)Nc1cc2c(Nc3ccc(F)c(Cl)c3)ncnc2cc1O[C@H]1CCOC1 [Afatinib],cell viability of combination,[4],56.3
same,cell viability of combination,[5],108
CNCCC(Oc1cccc2ccccc12)c1cccs1.Cl (stereo unspecified) [Duloxetine HCl] + CC(C)C[C@H](NC(=O)[C@H](CCc1ccccc1)NC(=O)CN1CCOCC1)C(=O)N[C@@H](Cc1ccccc1)C(=O)N[C@@H](CC(C)C)C(=O)[C@@]1(C)CO1 [Carfilzomib],cell viability of combination,[1],81.6
same,cell viability of combination,[2],62.4
same,cell viability of combination,[3],16.1
CCCCCCCCCCCCCCCCOP(=O)([O-])OCC[N+](C)(C)C [Miltefosine] + CC(C)C[C@H](NC(=O)[C@H](CCc1ccccc1)NC(=O)CN1CCOCC1)C(=O)N[C@@H](Cc1ccccc1)C(=O)N[C@@H](CC(C)C)C(=O)[C@@]1(C)CO1 [Carfilzomib],cell viability of combination,[1],75.2
same,cell viability of combination,[2],71.6
same,cell viability of combination,[3],22.7
COc1cc(C(=O)O)ccc1NC(=O)C1NC(CC(C)(C)C)C(C#N)(c2ccc(Cl)cc2F)C1c1cccc(Cl)c1F (stereo unspecified) + CC(C)C[C@H](NC(=O)[C@H](CCc1ccccc1)NC(=O)CN1CCOCC1)C(=O)N[C@@H](Cc1ccccc1)C(=O)N[C@@H](CC(C)C)C(=O)[C@@]1(C)CO1 [Carfilzomib],cell viability of combination,[1],79.1
same,cell viability of combination,[2],62.7
same,cell viability of combination,[3],23.5
CNC(=O)c1cc(Oc2ccc(NC(=O)Nc3ccc(Cl)c(C(F)(F)F)c3)c(F)c2)ccn1.Cl [Regorafenib hydrochloride] + CN(C)C/C=C/C(=O)Nc1cc2c(Nc3ccc(F)c(Cl)c3)ncnc2cc1O[C@H]1CCOC1 [Afatinib],cell viability of combination,[4],52
same,cell viability of combination,[5],53.3
same,cell viability of combination,[6],43.3
CC(NCCCc1cccc(C(F)(F)F)c1)c1cccc2ccccc12.Cl (stereo unspecified) [Cinacalcet HCl] + CC(C)C[C@H](NC(=O)[C@H](CCc1ccccc1)NC(=O)CN1CCOCC1)C(=O)N[C@@H](Cc1ccccc1)C(=O)N[C@@H](CC(C)C)C(=O)[C@@]1(C)CO1 [Carfilzomib],cell viability of combination,[1],89.6
same,cell viability of combination,[2],59.9
same,cell viability of combination,[3],18.6
CS(=O)(=O)CCNCc1ccc(-c2ccc3ncnc(Nc4ccc(OCc5cccc(F)c5)c(Cl)c4)c3c2)o1.Cc1ccc(S(=O)(=O)O)cc1.Cc1ccc(S(=O)(=O)O)cc1 [Lapatinib Ditosylate] + CC(C)C[C@H](NC(=O)[C@H](CCc1ccccc1)NC(=O)CN1CCOCC1)C(=O)N[C@@H](Cc1ccccc1)C(=O)N[C@@H](CC(C)C)C(=O)[C@@]1(C)CO1 [Carfilzomib],cell viability of combination,[1],69.5
same,cell viability of combination,[2],47.7
same,cell viability of combination,[3],23.7
COc1cc(C(=O)NS(=O)(=O)c2ccccc2C)ccc1Cc1cn(C)c2ccc(NC(=O)OC3CCCC3)cc12 [Zafirlukast] + CC(C)C[C@H](NC(=O)[C@H](CCc1ccccc1)NC(=O)CN1CCOCC1)C(=O)N[C@@H](Cc1ccccc1)C(=O)N[C@@H](CC(C)C)C(=O)[C@@]1(C)CO1 [Carfilzomib],cell viability of combination,[1],83.2
same,cell viability of combination,[2],65
same,cell viability of combination,[3],17.9
C=C1C(=CC=C2CCCC3(C)C2CCC3C(C)CCCC(C)(C)O)CC(O)CC1O (stereo unspecified) [Calcitriol] + CC(C)C[C@H](NC(=O)[C@H](CCc1ccccc1)NC(=O)CN1CCOCC1)C(=O)N[C@@H](Cc1ccccc1)C(=O)N[C@@H](CC(C)C)C(=O)[C@@]1(C)CO1 [Carfilzomib],cell viability of combination,[1],53.8
same,cell viability of combination,[2],38.4
same,cell viability of combination,[3],19.1
Clc1ccc(C(Cn2ccnc2)OCc2ccc(Sc3ccccc3)cc2)c(Cl)c1.O=[N+]([O-])O (stereo unspecified) [Fenticonazole Nitrate] + CC(C)C[C@H](NC(=O)[C@H](CCc1ccccc1)NC(=O)CN1CCOCC1)C(=O)N[C@@H](Cc1ccccc1)C(=O)N[C@@H](CC(C)C)C(=O)[C@@]1(C)CO1 [Carfilzomib],cell viability of combination,[1],83.9
same,cell viability of combination,[2],65.2
same,cell viability of combination,[3],21.1
